Measurements as given in publication PMC12751014, “Non-Catalytic Inhibitors of the p38/MK2 Interface: Repurposing Approved Drugs to Target Neuroinflammation in Alzheimer’s Disease” (Journal of Medicinal Chemistry, 2025).
Screen size: about 1,900 compounds; about 50 (3%) showed an effect of 50% or more. The full list was thinned out, with strong results kept by preference.

biological target: p38/MK2 protein–protein interaction (VF-p38α / GST-MK2) (Homo sapiens, UniProt Q16539); assay: primary screen, percent of control activity; higher = less effect of the substance; design: species or system HEK293T cell lysate transfected with VF-p38α and GST-MK2; unclear (methods say 'quintuplet replicates')
In short: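 Lysate of HEK293T cells transfected with Flag-tagged p38α and GST-MK2, complex detected by TR-FRET with anti-Flag-Tb and anti-GST-d2 antibodies. Five replicates per compound. Signal normalised to percent of DMSO control.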

Chain of p38/MK2 protein–protein interaction (VF-p38α / GST-MK2) (Q16539 2-360 limits assumed): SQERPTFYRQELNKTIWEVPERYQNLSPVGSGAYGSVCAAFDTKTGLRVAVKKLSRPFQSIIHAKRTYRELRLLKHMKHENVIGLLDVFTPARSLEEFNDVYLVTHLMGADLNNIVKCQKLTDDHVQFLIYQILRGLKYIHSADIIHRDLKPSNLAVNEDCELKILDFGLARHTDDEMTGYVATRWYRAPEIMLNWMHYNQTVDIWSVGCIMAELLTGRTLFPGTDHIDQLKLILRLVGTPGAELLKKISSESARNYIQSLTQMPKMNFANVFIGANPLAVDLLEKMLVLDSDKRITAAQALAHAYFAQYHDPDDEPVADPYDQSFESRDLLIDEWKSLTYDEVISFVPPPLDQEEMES

SMILES | Pct of control
O=C(CCCCCCC(=O)Nc1ccccc1)NO | 102%
Cc1c(Cl)cccc1Nc1ccccc1C(=O)O | 99.2%
CO/N=C(\C(=O)N[C@@H]1C(=O)N2C(C(=O)O)=C(CSC(=O)c3ccco3)CS[C@H]12)c1csc(N)n1.Cl | 115%
Oc1c(Br)cc(Br)c2cccnc12 | 104%
N#CC(=Cc1ccc(O)c(O)c1)C(=O)NCc1ccccc1 | 95.3%
COc1ccc2cccc(CCNC(C)=O)c2c1 | 90.6%
Cc1cnc(NC(=O)Nc2cc(Br)c(C)cc2OCC2CNCCO2)cn1 (centres unmarked) | 73.3%
O=c1cc(-c2cccc3c2Sc2ccccc2S3)oc(N2CCOCC2)c1 | 88.7%
Cc1cc([N+](=O)[O-])ccc1NS(=O)(=O)c1cc(Cl)ccc1Cl | 87.8%
CN(C)C1C(=O)C(C(N)=O)=C(O)C2(O)C(=O)C3=C(O)c4c(O)cccc4C(C)(O)C3C(O)C12.O.O (centres unmarked) | 48.8%
COC1CCN(C(=O)c2cc(Cc3n[nH]c(=O)c4ccccc34)ccc2F)CC1 | 95.8%
CCN(C(=O)c1c(O)c2c(Cl)cccc2n(C)c1=O)c1ccccc1 | 88.3%
Cc1c(NC(=O)c2ccc(C(C)(C)C)cc2)cccc1-c1cn(C)c(=O)c(Nc2ccc(C(=O)N3CCOCC3)cc2)n1 | 104%
c1cc(-c2cnn3cc(-c4ccc(N5CCNCC5)cc4)cnc23)c2cccnc2c1 | 10.1%
CCCCCCOC(=O)N=C(N)c1ccc(NCc2nc3cc(C(=O)N(CCC(=O)OCC)c4ccccn4)ccc3n2C)cc1 | 94.2%
CCCC[N+]1(C)C2CC(OC(=O)C(CO)c3ccccc3)CC1C1OC12.[Br-] (centres unmarked) | 96.8%
O=C(O)c1ccc(N2C(=O)C(=Cc3ccc(-c4ccc([N+](=O)[O-])cc4)o3)C=C2c2ccccc2)cc1 | 24.8%
CC(NC(=O)C(C#N)=Cc1cccc(Br)n1)c1ccccc1 (centres unmarked) | 24.1%
CCOc1ccc(NC(C)=O)cc1 | 97.7%
CCNCC.O=C(O)Cc1ccccc1Nc1c(Cl)cccc1Cl | 95.1%
CC1=NN(c2ccc(C(=O)O)cc2)C(=O)C1=Cc1ccc(-c2cc(C)c(C)cc2[N+](=O)[O-])o1 | 18%

SMILES | Pct of control
O=C(O)CC1CC(c2ccccc2)=NO1 (centres unmarked) | 86.5%
Br.Cc1ccc(C(=O)Cn2c3c(sc2=N)CCCC3)cc1 | 96.8%
CC(NC(=O)C(O)c1cc(F)cc(F)c1)C(=O)NC1C(=O)N(C)c2ccccc2-c2ccccc21 (centres unmarked) | 105%
COc1ccc(C2C(=O)c3ccccc3C2=O)cc1 | 93.2%
Cc1cc(NC(=O)c2cccc(NC(=O)C=CCN(C)C)c2)ccc1Nc1nccc(-c2cccnc2)n1 | 80.7%
COc1ccc(COc2cc3oc(=O)c4cc(C(C)O)ccc4c3cc2OC)cc1 (centres unmarked) | 78.7%
O=C(O)C=CC(=O)O.c1ccc2nc(N3CCNCC3)ccc2c1 | 98.6%
CS(=O)(=O)O.CS(=O)(=O)O.Cc1ccc(C(=O)Nc2ccc(CN3CCN(C)CC3)c(C(F)(F)F)c2)cc1C#Cc1cnc2[nH]ncc2c1 | 73.8%
Cc1nn(-c2ccccc2)c(C)c1C=NN1CCN(Cc2ccccc2)CC1 | 85.5%
Nc1ccccc1NC(=O)c1ccc(CNC(=O)OCc2cccnc2)cc1 | 96.2%
COc1cc(C(C)=O)ccc1O | 90.4%
CC1(C)CCC2=C(O1)c1ccccc1C(=O)C2=O | 102%
Cc1onc(-c2ccccc2)c1-c1ccc(S(N)(=O)=O)cc1 | 91.8%
Nc1ncnc2c1ncn2[C@@H]1O[C@H](CO)[C@@H](O)[C@@H]1O [S1784] | 91.5%
COc1ccc(C2=NC(c3ccc(Cl)cc3)C(c3ccc(Cl)cc3)N2C(=O)N2CCNC(=O)C2)c(OC(C)C)c1 (stereo not drawn) [S8065] | 100%
COC(=O)Nc1nc2ccc(C(=O)c3cccs3)cc2[nH]1 | 97.5%
O=C1C(Cl)=C(N2CCOCC2)C(=O)N1c1ccc(Cl)c(Cl)c1 | 35.9%
O=C(c1ccc(F)cc1)C1CCN(CCn2c(=O)[nH]c3ccccc3c2=O)CC1 | 84.3%
O=C1Nc2ccc(I)cc2C1=Cc1cc(Br)c(O)c(Br)c1 | 43.6%
CN1CCC(OC(c2ccccc2)c2ccccc2)CC1.Cl | 89.1%
CCc1oc2ccccc2c1C(=O)c1cc(Br)c(O)c(Br)c1 | 103%

SMILES | Pct of control
CN(C)C1C(=O)C(C(N)=O)=C(O)C2(O)C(=O)C3=C(O)c4c(O)cccc4C(C)(O)C3C(O)C12 (centres unmarked) | 90.8%
CC1CN(CC(=O)Nc2ccc3c(c2)Cc2cccc(-c4cc(=O)cc(N5CCOCC5)o4)c2S3)CC(C)O1 (centres unmarked) | 82.7%
CCOc1nc2cccc(C(=O)O)c2n1Cc1ccc(-c2ccccc2-c2nc(=O)o[nH]2)cc1 | 94.5%
COc1cc(-c2ncn(C=CC(=O)OC(C)C)n2)cc(C(F)(F)F)c1 | 91.8%
O=C(O)CCC1CCC(c2cc(F)ccc2F)(S(=O)(=O)c2ccc(Cl)cc2)CC1 (centres unmarked) | 85.6%
NS(=O)(=O)C#Cc1ccccc1 | 97.5%
CCOC(=O)c1ccc(C#Cc2ccc3c(c2)C(C)(C)CCS3)nc1 | 106%
CC(=O)Nc1ccc(C(=O)Nc2ccccc2N)cc1 | 96.8%
O=C1c2cccc(O)c2C(=O)c2c(O)cc(CO)cc21 | 33.9%
CC(C)(Oc1ccc(CCNC(=O)c2ccc(Cl)cc2)cc1)C(=O)O | 96.7%
O=c1c(O)c(-c2cc(O)c(O)c(O)c2)oc2cc(O)cc(O)c12 | 43.2%
O=P1(NCCCl)OCCCN1CCCl (centres unmarked) | 91.1%
O=C(C=Cc1cccc(S(=O)(=O)Nc2ccccc2)c1)NO | 103%
COc1ccccc1S(=O)(=O)Nc1ccc2c(c1)CN(C)C(=O)N2 | 117%
COc1cc2nccc(Oc3ccc(NC(=O)C4(C(=O)Nc5ccc(F)cc5)CC4)cc3)c2cc1OC | 70.5%
NC(=O)N/N=C/c1ccc([N+](=O)[O-])o1 | 106%
COCCOc1ccc2c(c1)ncn2-c1ccc2cccc(N3CCC(N)CC3)c2n1 | 51.7%
O=[N+]([O-])C=Cc1ccc2c(c1)OCO2 | 40.3%
CN1C(C(=O)Nc2ccccn2)=C(O)c2sc(Cl)cc2S1(=O)=O | 94.2%
CC(=O)Nc1nc2c(Oc3cc(-c4ccc(C(F)(F)F)cc4)ncn3)cccc2s1 | 108%
CC12CC3CC(C)(C1)CC(N)(C3)C2.Cl | 94.2%

SMILES | Pct of control
CN1CCc2cc3c(cc2C1C1OC(=O)c2c1ccc1c2OCO1)OCO3 (single isomer, unassigned; (+)) | 93.7%
CC(C)c1ccccc1Cc1cc(C(=O)Nc2ccc(S(=O)(=O)c3ccccc3C(C)(C)C)cc2)c(O)c(O)c1O | 33.3%
c1ccc(Cn2c(-c3ccc(OCC(C4CCNCC4)n4c(-c5ccccc5)nc5ccccc54)cc3)nc3ccccc32)cc1 (centres unmarked) | 21.2%
COc1cc(=C2C=c3ccccc3=N2)[nH]c1=Cc1[nH]c(C)cc1C.CS(=O)(=O)O | 37.5%
O=C(NCC1(c2nc(-c3ccccc3)cs2)CCOCC1)c1cccc(-c2noc(C(F)(F)F)n2)c1 | 114%
Clc1ccc(CCC(Cn2ccnc2)Sc2c(Cl)cccc2Cl)cc1.O=[N+]([O-])O (centres unmarked) | 90.3%
O=C(OC1Cc2c(O)cc(O)cc2OC1c1cc(O)c(O)c(O)c1)c1cc(O)c(O)c(O)c1 (single isomer, unassigned; (-)) | 32.5%
CN1CCc2cccc3c2C1Cc1ccc(O)c(O)c1-3.CN1CCc2cccc3c2C1Cc1ccc(O)c(O)c1-3.Cl.Cl.O (centres unmarked) | 44.4%
CC(=O)Oc1cc2c(s1)CCN(C(C(=O)C1CC1)c1ccccc1F)C2 (centres unmarked) | 87.9%
S=c1nc[nH]c2nc[nH]c12 | 126%
CC12CCC3c4ccc(O)cc4CCC3C1CCC2=O (centres unmarked) | 88.5%
CN(C)CCc1ccc(O)cc1 | 89.6%
O=C1c2c(O)cccc2C(C2OC(CO)C(O)C(O)C2O)c2cc(CO)cc(O)c21 (centres unmarked) | 92%
COc1cc2nc(N3CCN(C(=O)C4CCCO4)CC3)nc(N)c2cc1OC.Cl.O.O (centres unmarked) | 23.3%
COc1ccc(S(=O)(=O)N(C(C)=O)c2ccccc2C=Cc2cc[n+]([O-])cc2)cc1 | 89.4%
CN(CC(=O)N(Cc1ccc(C2CCCCC2)cc1)c1ccc(C(=O)O)cc1)S(=O)(=O)c1c(F)c(F)c(F)c(F)c1F | 24.1%
O=c1[nH]c2ccccc2n1CCCN1CCC(n2c(=O)[nH]c3cc(Cl)ccc32)CC1 | 91.8%
Cc1cc(C(=O)CN2CCCC2)c(C)n1-c1ccc(F)cc1 | 88.5%
Cn1cc(-c2ccc3ncc(Cc4ccc5ncccc5c4)n3n2)cn1 | 93.2%
COc1c(C)c(C(=O)c2ccc(N)c(C(=O)[O-])c2)n2ccccc12.[Na+] | 94%
